JMJD2A Tudor inh – qHTS Assay for Inhibitors of JMJD2A-Tudor Domain; Lysine-specific demethylase 4A (Homo sapiens), O75164; AlphaScreen JMJD2A-Tudor / H3K4me3 peptide binding; Potency, µM (top dose mostly 114 µM), inactives show top-dose activity change, negative = inhibition, usual class: inhibitors; 390,000 tested, 4.4% active; further: on the % scale 0 is the no-effect control and ±100 the full control effect; nearly all actives have a fitted effect of over 50% in size
G9a block – qHTS Assay for Inhibitors of Histone Lysine Methyltransferase G9a; Histone-lysine N-methyltransferase EHMT2 (Homo sapiens), Q96KQ7; Potency, µM (titrated, usually from 102 µM), without a hit: at the top dose activity, negative = inhibition, most hits filed as inhibitors; AID 504332, 2011; G9a H3K9 monomethylation, AlphaScreen, 2 h; 350,000 tested, 8.8% active; further: on the % scale 0 is the no-effect control and ±100 the full control effect; nearly all actives have a fitted effect of over 75% in size
Target sequence (Q96KQ7 913-1193 limits assumed): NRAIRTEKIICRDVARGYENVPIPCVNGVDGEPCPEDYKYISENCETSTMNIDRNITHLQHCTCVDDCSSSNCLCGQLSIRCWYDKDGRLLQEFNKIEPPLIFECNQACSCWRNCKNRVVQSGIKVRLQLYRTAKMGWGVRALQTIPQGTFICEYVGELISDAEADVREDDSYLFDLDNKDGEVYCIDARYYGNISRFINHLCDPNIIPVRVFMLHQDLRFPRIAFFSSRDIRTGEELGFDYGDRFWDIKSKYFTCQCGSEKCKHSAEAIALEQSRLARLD
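Compounds were preincubated with 20 nM G9a for 15 min, after which biotinylated H3K9 peptide (500 nM) and SAM (20 uM) started a 2 h room-temperature reaction. Monomethylated product was quantified by antibody-based AlphaScreen chemiluminescence.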
HP1b binding inh – HTS for Inhibitors of HP1-beta Chromodomain Interactions with Methylated Histone Tails | Potency, µM (highest dose often 114 µM), for inactives: top-dose activity change, negative = inhibition, usual class: inhibitors | AlphaScreen HP1-beta / biotin-H3K9me3 peptide binding | 390,000 tested, 0.56% active; further: nearly all actives have a fitted effect of over 70% in size
Target sequence (P83916 whole entry, looked up): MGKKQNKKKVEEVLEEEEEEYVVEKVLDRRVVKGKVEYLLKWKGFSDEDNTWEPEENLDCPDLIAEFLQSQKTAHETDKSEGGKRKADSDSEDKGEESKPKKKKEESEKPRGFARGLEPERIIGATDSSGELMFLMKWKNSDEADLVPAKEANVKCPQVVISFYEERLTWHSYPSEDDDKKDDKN
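Compound inhibition of the preformed complex between 50 nM HP1-beta and 50 nM biotinylated H3K9me3 peptide was read by AlphaScreen. Buffer was PBS pH 7.4 with 0.01% Tween-20. Incubations ran 30 min at room temperature, with 10 ug/mL donor/acceptor beads.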
BAZ2B block – qHTS Assay for Inhibitors of BAZ2B; Bromodomain adjacent to zinc finger domain protein 2B (Homo sapiens), Q9UIF8; 360,000 tested, 4.4% active; Potency, µM (titrated, usually from 114 µM), for the others: at the top dose activity change, negative = inhibition, actives largely listed as inhibitors; AlphaScreen BAZ2B-H3K14Ac peptide displacement; AID 504333, 2011; further: on the % scale 0 is the no-effect control and ±100 the full control effect; nearly all actives have a fitted effect of over 60% in size
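Protein-peptide AlphaScreen: BAZ2B 50 nM, b-H3K14Ac 50 nM, 1x PBS pH 7.4 + 0.01% Tween-20. Preincubation 30 min RT; cpd 30 min RT (top 110 uM); beads 20 min RT, light-protected.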
VDR inhibitor – Inhibitors of the vitamin D receptor (VDR): qHTS. Vitamin D3 receptor (Homo sapiens), P11473. VDR-SRC2-3 peptide fluorescence polarization, 2 h. Potency, µM, without a hit: max response, negative = inhibition, hits mostly inhibitors. 400,000 tested, 0.93% active; further: on the % scale 0 is the no-effect control and ±100 the full control effect
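Fluorescence polarization assay of small-molecule disruption of VDR binding to coregulator peptide SRC2-3. Compounds and controls pin-transferred, then read after 2 h incubation at ambient room temperature.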
PLK1 PBD block – qHTS for Inhibitors of PLK1-PDB (polo-like kinase 1 - polo-box domain): Primary Screen; Serine/threonine-protein kinase PLK1 (Homo sapiens), P53350; Plk1 PBD binding of FITC phosphopeptide, fluorescence polarization; Potency, µM, for the others: max response, negative = inhibition, hits mostly inhibitors; 360,000 tested, 2.8% active; AID 720504, 2013; further: series mostly up to about 57 µM; on the % scale 0 is the no-effect control and ±100 the full control effect; nearly all actives have a fitted effect of over 65% in size
Numbers without * were called inactive; u = inconclusive; x = no result given; ! = not active in a repeat; [ ] = dose if it differs, or a comment. In the library only some 11% were active in any assay of this set; here they are far more common. The call rests on the fitted dose curve; in most records, active means well fitted curve in the direction sought with a large enough effect; inconclusive means small, poorly fitted or top-dose-only effect, or another doubt; inactive means no such curve, though single readings can be large; an effect the other way counts as inactive or inconclusive. Potency means the concentration at half of the fitted maximal effect.

SMILES	JMJD2A Tudor inh	G9a block	HP1b binding inh	BAZ2B block	VDR inhibitor	PLK1 PBD block
CCOc1ccccc1CNC(=O)c1nc(-c2ccc(Cl)cc2)n2c1CCCCC2	u	10µM*	-15%	10µM*	-10%	x
O=C(c1[nH]c2ccccc2c1Sc1ccc(Cl)cc1)N1CCCCC1	-4%	-31%[59 µM]	22%	-14%	2%	x
Cc1ccc(Nc2nc(N)nc(CN3CCc4ccccc4C3)n2)cc1	u	-31%	2%	u	3%	-10%
Cc1ccc(C)c(N2CCN(C(=O)CN3CCSc4ccc(S(=O)(=O)N(C)C)cc43)CC2)c1	-12%	-21%[59 µM]	13%[57 µM]	-20%	26%	x
CC(C)C(OC(=O)C1=Cc2ccccc2OC1)C(=O)NCC1CCCO1 (stereo not given)	50µM*	x	u	x	-18%	21µM*
Clc1ccccc1-c1nc(NC2CCNCC2)c2ccccc2n1	x	3%[0.501 µM]	x	x	40µM*	x
O=C(CNc1ccc2ccccc2c1)N/N=C/c1ccc([N+](=O)[O-])o1	-19%	2.5µM*	5%	-30%	-6%	-4%
O=C(Nc1ccc(Br)cc1)c1ccc2c(c1)OCO2	-3%	32%	41%	-15%	-10%	-13%
Cc1ccc(C(=O)Nc2ccc(C(=O)N/N=C/c3ccccn3)cc2)cc1	-14%	-46%	59%	20%	-4%	2%
CCc1n[nH]c(=S)n1/N=C/c1ccc(-c2ccc(Br)cc2)o1	-15%	x	50%	x	-23%	-4%
COc1ccccc1NC(=S)N1CCN(c2nc(-c3ccccc3)cs2)CC1	-19%	u	-23%	-37%	u	-14%
Cc1ccc(S(=O)(=O)NCCSc2nnnn2-c2ccc(Cl)c(C(=O)O)c2)cc1	-14%	-41%[59 µM]	20%	-15%	-3%	x
CN(C(=O)c1cccc(NC(=O)Cc2cccc(NC(=O)C3CCCN(C(=O)C4CCCCC4)C3)c2)c1)C1CCC1 (stereo not given)	-7%	x	33%	x	-10%	2%
Cc1ccc(-c2nnn(CC(=O)N(c3ccccc3)C(C(=O)NC(C)(C)C)c3cccs3)n2)o1 (stereo not given)	-8%	1%[59 µM]	5%	6%	-4%	-17%
CN(C)c1ccc(C(CNS(=O)(=O)c2ccccc2)N2CCc3ccccc32)cc1 (stereo not given)	13µM*	-33%[12.7 µM]	u	22µM*	6%	x
NC(=S)NCCCC(N)C(=O)O (stereo not given)	x	8.9µM*	x	x	x	x
Cc1ccc(C)c(NC(=O)C2CC=CCC2C(=O)O)c1 (stereo not given)	11%	-9%[59 µM]	37%	-26%	4%	0%
CC(=O)C(Cc1ccccc1)NC(=O)CN1CCN(Cc2ccccc2)CC1 (stereo not given)	-15%	-26%	33%	-16%	6%	-2%
Cc1[nH]c2ccccc2c1-c1nc(N)sc1C	-23%	71µM*	7%	u	-18%	u
Cc1ccc(C)n1-c1nc(=S)[nH][nH]1	3.2µM*	1.3µM*	16µM*	u	32µM*	24µM*
COc1ccc(N2C(=O)NC(NC(=O)c3cccnc3)(C(F)(F)F)C2=O)cc1 (stereo not given)	-14%	-20%	23%	-21%	-9%	2%
Cc1ccc(-c2nn(-c3ccccc3)cc2/C=C2\SC(=S)N(CC(=O)O)C2=O)cc1	40µM*	35µM*	-24%[57 µM]	22µM*	u	30µM*
Nc1ccc(O)c(C(=O)O)c1	x	3.2µM*	x	x	45µM*!	x
O=C(NCCCN1CCCC1=O)c1ccc2c(=O)n(Cc3ccco3)c(=S)[nH]c2c1	u	10µM*	-19%	5%	-4%	4.7µM*
CC(C)N(Cc1nccn1C)C(=O)CC1C(=O)NCCN1Cc1ccc(F)c(F)c1 (stereo not given)	-6%	40µM*	25%	-26%	25%	-17%
SMILES	JMJD2A Tudor inh	G9a block	HP1b binding inh	BAZ2B block	VDR inhibitor	PLK1 PBD block
Cc1ccccc1C1CC(=O)Oc2ccc(C(C)(C)C)cc21 (stereo not given)	x	42%	x	x	-4%	x
Fc1cccc(CNc2ncnc3ccc(-c4cccc(Cl)c4)cc23)c1	x	-2%[12.7 µM]	x	-5%	x	x
CCOc1ccc(C2NC(=O)C(C#N)=C(S)N2c2ccc(C)cc2)cc1OC (stereo not given)	-18%	u	22%	-27%	18µM*	-24%
Cc1c(N(C)S(=O)(=O)c2cccc(C(=O)NC(C)C)c2)c(=O)n(-c2ccccc2)n1C	-23%	32µM*	6%	-2%	79µM*	30µM*
Cc1ccc(S(=O)(=O)N(Cc2cc3ccccc3[nH]c2=O)c2cccc(C)c2)cc1	-8%[11.4 µM]	-7%	14%	3%	-14%	30µM*
Cc1ccc(Cl)c(OCC(=O)Nc2sc(C)c(C)c2C#N)c1	-22%	45µM*	4%	-3%	-11%	-20%
O=C(Cc1c(F)cccc1Cl)OCN1C(=O)c2ccccc2C1=O	-8%	17%	11%	-3%	17%	-2%
COc1cccc(-c2nc(SC)nc3sc(C(=O)NC(C)(C)C)c(N)c23)c1	8%	x	104%	x	0%	x
CN1c2cccc3cccc(c23)N(C)C1(C)C	u	-41%[0.0925 µM]	u	50µM*	-10%	-7%
O=S(=O)(NCC(c1ccc2c(c1)OCO2)N1CCN(c2ccccc2)CC1)c1ccccc1 (stereo not given)	u	u	-8%	-35%	-8%	-3%
COc1ccc(C)cc1NC(=O)c1cnc2n(c1=O)CCS2	-3%	-13%[59 µM]	1%	2%	-4%	-27%
O=C(CSc1nnc(SCc2ccccc2)s1)N/N=C/C=C/c1ccco1	40µM*	13µM*	25µM*	25µM*	-21%	u
CC(=O)N1CCN(S(=O)(=O)c2cccc(C(=O)NC3CCCC(C)C3C)c2)CC1 (stereo not given)	x	x	x	x	x	-6%
CC(=O)N1CCc2cc(S(=O)(=O)NC(CC(C)C)C(=O)NCCc3ccc(C)cc3)ccc21 (stereo not given)	-4%	-5%[59 µM]	36%	x	2%	x
Cc1[nH]n(C(N)=S)c(=O)c1N=Nc1ccc(S(=O)(=O)N2CCCCCC2)cc1	u	-21%[59 µM]	u	u	-16%	-29%
O=C(O)c1cccc2c1C(=O)c1ccc(-c3ccc(F)cc3OCc3ccccc3)cc1S2(=O)=O	u	-13%[0.501 µM]	-2%	79µM*	-8%	21µM*
Cc1ccc(C)c2[nH]c(=O)c(CN(Cc3ccco3)C(=S)NCC3CCCO3)cc12 (stereo not given)	-20%	40µM*	-6%	u	-5%	-9%
